# uPA surface inh = qHTS for Inhibitors of Cell Surface uPA Generation; cell surface uPA generation assay, qHTS; Potency, µM (highest dose often 38.3 µM), inactives show top-dose activity change, negative = inhibition, usual class: inhibitors; hit rate 0.31% among 330,000; active = well fitted inhibition curve with a large enough effect; inconclusive = small, poorly fitted or top-dose-only effect; inactive = no such curve, though single readings can be large or run the other way; tested in mouse RAW 264.7 cells; also: % is scaled to controls: 0 for no effect and ±100 for the full control effect; nearly all actives have a fitted effect of over 55% in size
# Chronic BCR inh = qHTS Assay to Find Inhibitors of Chronic Active B-Cell Receptor Signaling; ABC-DLBCL IkBa-CBG/CBR reporter, luminescence ratio, 4 h; Potency, µM (top dose mostly 46.1 µM), for the others: at the highest dose activity change, negative = inhibition, hits mostly inhibitors; hit rate 0.05% among 340,000; AID 493014, 2011; active = well fitted inhibition curve with a large enough effect in the signal ratio, with a control signal flat, not every such curve was filed as active; inconclusive = small, poorly fitted or top-dose-only effect, or effect the other way, or a change in a side signal; the % refers to the signal ratio;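 also: plate controls were basal doxycycline-induced cells for no effect and cells given 10 µM MG132 for full effect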
#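 Doxycycline induced both beetle luciferases in TMD8 lymphoma cells; IKK-driven degradation limits the IkappaBalpha-fused green signal, while red luminescence normalises for cell number and nonspecific effects. Compounds tested up to 46 uM, 4 hrs.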
# Integrin act MD = qHTS for Activators of Integrin-Mediated Alleviation for Muscular Dystrophy; alpha7betagal myoblasts, beta-gal FDG fluorescence, 48 h; Potency, µM (series often up to 38.3 µM), for the others: top-dose activation, most hits filed as activators; hit rate 0.064% among 350,000; AID 624291, 2012;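 also: 100% = response of the positive control SU9516; nearly all actives have a fitted effect of over 60% in size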
#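 Alpha7betagal+/- myoblasts (passage 13) were plated 16-24 hr, then exposed to compounds (1:260 dilution of DMSO stock) for 48 hours at 37C. After MPER lysis, β-galactosidase reporter activity was read as FDG fluorescence (ex 480/em 540) after 30 minutes.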
# Mito fusion act = qHTS Assay for Small Molecule Inhibitors of Mitochondrial Division or Activators of Mitochondrial Fusion; S. cerevisiae fusion-defective mutant growth rescue, CellTiterGlo 48 h; hit rate 0.23% among 320,000; Potency, µM (doses to about 46.1 µM), inactives show top-dose growth rescue (activation), most hits filed as activators; also: % of control where 0% means no effect; nearly all actives have a fitted effect of over 45% in size
#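 Growth-rescue viability read-out: after 48 h at the non-permissive 37C in glycerol/ethanol YPEG, yeast mitochondrial fusion mutants are measured by CellTiterGlo luminescence; compounds (23 nl pinned per well) restoring growth score as division inhibitors or fusion activators.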
# RORgamma inh = qHTS for inhibitors of ROR gamma transcriptional activity; Nuclear receptor ROR-gamma (Mus musculus), P51450; Drosophila S2 Gal4-RORgamma UAS-luciferase reporter, 20 h; Potency, µM (top dose mostly 53.6 µM), for inactives: top-dose activity change, negative = inhibition, actives largely listed as inhibitors; hit rate 5.4% among 310,000; also: % is scaled to controls: 0 for no effect and ±100 for the full control effect; nearly all actives have a fitted effect of over 60% in size
# Target sequence (P51450 whole entry, looked up, the tested form may be a part): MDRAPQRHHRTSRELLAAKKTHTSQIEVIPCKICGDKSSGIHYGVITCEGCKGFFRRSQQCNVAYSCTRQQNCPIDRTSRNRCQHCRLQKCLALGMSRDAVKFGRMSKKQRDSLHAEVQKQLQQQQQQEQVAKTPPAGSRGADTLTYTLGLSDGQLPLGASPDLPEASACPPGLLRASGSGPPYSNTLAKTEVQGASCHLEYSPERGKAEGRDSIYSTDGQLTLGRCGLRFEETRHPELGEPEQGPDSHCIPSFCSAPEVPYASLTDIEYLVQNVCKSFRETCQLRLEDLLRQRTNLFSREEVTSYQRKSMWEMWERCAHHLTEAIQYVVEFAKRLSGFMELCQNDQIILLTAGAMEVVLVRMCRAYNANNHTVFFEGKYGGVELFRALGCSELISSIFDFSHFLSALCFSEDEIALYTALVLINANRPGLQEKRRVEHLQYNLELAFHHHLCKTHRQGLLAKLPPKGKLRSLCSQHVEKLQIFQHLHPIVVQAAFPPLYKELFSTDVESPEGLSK
#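 In this cell-based reporter format, copper sulfate (700 uM final) drives Gal4–ROR gamma fusion expression from a metallothionein promoter in Drosophila Schneider cells; compounds preincubated 1 hr, reporter read after 20 hr at ambient temperature.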
# Gal4-VP16 FLuc = VP16 counterscreen qHTS for inhibitors of ROR gamma transcriptional activity; hit rate 3.5% among 310,000; Potency, µM (top dose mostly 53.6 µM), for the others: top-dose activity, negative = inhibition, hits mostly inhibitors; Drosophila S2 Gal4-VP16 UAS-luciferase, luminescence, 20 h; AID 2546, 2010;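 also: Gal4-VP16 expression switched on by copper sulfate through the metallothionein promoter; % is scaled to controls: 0 for no effect and ±100 for the full control effect; nearly all actives have a fitted effect of over 50% in size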
# An asterisk follows results filed as active; ? = inconclusive; . = no result shown; [ ] = another dose, or the depositor's remark. The list is not random: actives were taken first. Their share in the collection is about 5.5%. Unless noted, calls follow the shape of the dose curve; as a rule, active = well fitted curve in the direction sought with a large enough effect; inconclusive = small, poorly fitted or top-dose-only effect, or another doubt; inactive = no such curve, though single readings can be large; an effect the other way counts as inactive or inconclusive. Potency is read from the fitted curve at half-maximal effect.
SMILES,uPA surface inh,Chronic BCR inh,Integrin act MD,Mito fusion act,RORgamma inh,Gal4-VP16 FLuc
COc1cc(/C=N/NC(=O)NC2CCCCC2)cc(OC)c1O,1%,?,-14%,4%,-8%,-3%
CN1CCCC2(CCN(C(=O)c3cccc(F)c3)CC2)C1,.,.,.,.,-6%,6%
NS(=O)(=O)c1cccc(-n2cnnn2)c1,0%,?,8%,-2%,1%,-11%
COc1ccc(OC)c(NC(=O)CCCN2C(=S)NC(C)(C)CC2C)c1 (stereo not given),2%,-12%,1%,0%,11µM*,18µM*
C=CCOn1c(=O)c(-c2ccc(F)cc2)[n+]([O-])c2ccccc21,-2%,0%,1%,0%,0%,-4%
CC[C@@]1(C(=O)OC)N[C@H](CN(C)C(=O)COc2ccccc2)[C@@H]2C(=O)N(C)C(=O)[C@@H]21,15%,5%,10%,.,.,.
Cc1cccc(NCCC(=O)c2ccc([N+](=O)[O-])cc2)c1C,-5%,-2%,-46%,2%,5%,-3%[10 µM]
CSc1ncccc1C(=O)OCC(=O)c1cc(C)n(C)c1C,5%,4%,10µM*,.,.,.
CCOc1ccc(NS(=O)(=O)c2ccc(C(=O)NC3CCC(O)CC3)cc2)cc1 (stereo not given),6%,2%,-7%,-1%,.,.
CC(=O)NNC(=S)Nc1cc(S(=O)(=O)N(C)C)ccc1C,0%,0%,-2%,-2%,-8%,2%
CC(C)Cn1c(CNC(=O)c2ccccc2)nc2ccccc21,-3%,-2%,14%,-7%,16µM*,?
O=C1N/C(=N/NC(=O)c2cccc3ccccc23)S/C1=C\c1ccccc1OCc1ccccc1,-4%,?,-13%,-2%,0.63µM*,?
O=c1cc2c(nn1Cc1ccc(Cl)cc1Cl)-c1ccccc1CC2,0%,-15%,-24%,?,13%,-23%
O=C(Nc1ccccc1)N1N=C(c2ccc(F)cc2)CC1c1ccc(F)cc1 (stereo not given),-2%,3%,6%,17%,34%,1%
O=C(CSc1nc2ccccc2s1)N1CCCCC1,-4%,?,2%,2%,37%,-9%
O=C(O)C1CCCCC1C(=O)Nc1ccc(S(=O)(=O)N2CCCCC2)cc1 (stereo not given),1%,1%,12%,-4%,-13%,-5%
S=C(Nc1ccc(Oc2ccc(NC(=S)NC3CCCCC3)cc2)cc1)NC1CCCCC1,1%,6%,6%,17%,1µM*,?
COC(=O)NC(=C(Cl)Cl)S(=O)(=O)c1ccccc1,-10%,.,-57%,-3%,10µM*,18µM*
N#C/C(=C/c1ccc(N2CCOCC2)o1)c1ccc(Br)cc1,-11%,-2%,-68%,-3%,-91%,5.6µM*
CCNc1nc(OCC)nc(N2CCC(Cc3ccccc3)CC2)n1,2%,-8%,-12%,0%,5.6µM*,4µM*
S=c1[nH]nc(C2CCCCC2)n1/N=C/c1ccccc1Cl,-4%,?,-1%,-29%,11µM*,?
CCCCC(=O)Nc1ccc(C(=O)NNC(=S)NC(=O)c2ccccc2[N+](=O)[O-])cc1,3%,-3%,11%,0%,12%,-3%
CCc1c(C(=O)NNC(=S)NCc2ccccc2)csc1C,3%,-1%,-6%,-4%,6.3µM*,-15%
O=C(COc1ccccc1)NC(=S)Nc1ccc(Br)cn1,3%,?,-44%,-5%,13µM*,?
Cc1ccc(NC(=S)NC2CC3CCCC(C2)N3Cc2cccs2)cc1 (stereo not given),-16%,4%,-24%,0%,4.5µM*,?
SMILES,uPA surface inh,Chronic BCR inh,Integrin act MD,Mito fusion act,RORgamma inh,Gal4-VP16 FLuc
CCOC(=O)CCN1C(=O)[C@H]2[C@H]3[C@H](O)[C@H](O)C/C(=N/O[C@@H]4O[C@@H](COC(C)=O)[C@@H](OC(C)=O)[C@@H](OC(C)=O)[C@H]4OC(C)=O)[C@H]3CC[C@@H]2C1=O,.,.,.,.,-2%[10 µM],-7%[10 µM]
Cn1cc(C(=O)c2ccc(Cl)cc2Cl)cc1C(=O)N/N=C(\N)COc1ccc(Cl)cc1,-3%,?,-61%,0%,1.4µM*,3.5µM*
COc1ccc(N2C(=O)[C@@H]3[C@H](C2=O)[C@H]2C=CC=NN2[C@@H]3C(=O)Nc2ccc(Cl)cc2)cc1,-12%,?,20%,0%,14µM*,?
O=C(Nc1ccccc1)O/N=C(\c1ccccc1)c1ccccn1,-4%,-9%,17%,-8%,11µM*,-7%
O=C(NC(=S)NCc1ccc2c(c1)OCO2)c1ccccc1,3%,-1%,-1%,-13%,20µM*,18µM*
COc1ccc(Nc2nc(N)nc(CSC(=S)N3CCCCC3C)n2)cc1 (stereo not given),1%,?,10%,6%,13µM*,-1%
COc1cccc(CNc2nc3ccccc3n2CCN2CCCCC2)c1OC,-6%,2%,4%,-8%,19%,-15%
N#CCSc1ccccc1NC(=O)COC(=O)CCN1C(=O)C2CC=CCC2C1=O (stereo not given),3%,0%,21%,-2%,.,.
Cc1cc(C2CCCCC2)n(O)c(=O)c1,?,?,.,20%,2µM*,2.2µM*
CCn1c(SCC(=O)N/N=C/C=C\c2ccco2)nc2ccccc21,-3%,-17%,-4%,2%,?,?
CNc1nc(-c2cccnc2)nc2ccccc12,.,.,.,.,4%,?
CCOC(=O)c1ccc(NC(=O)CN2C(=O)CN(C(C)=O)C2=S)cc1,-5%,?,-9%,4%,-4%,-9%
Cc1nc(-c2ccccc2)cn(O)c1=O,-9%,-1%,-1%,6%,6.3µM*,-72%
CC(=O)Nc1ccc(NC(=O)Cn2cnc(S(=O)(=O)N3CCOCC3)c2)cc1,-6%,0%,-1%,1%,-5%,6%
COc1ccc(C(=O)NC(=S)NNC(=O)c2c(-c3ccccc3)noc2C)cc1OC,4%,?,-21%,-10%,4µM*,14µM*
COc1ccccc1CNC(=O)CCC1N=C2c3ccccc3N=C(SCC(=O)Nc3ccc(N(C)C)cc3)N2C1=O (stereo not given),.,-9%,.,.,.,.
CCOc1ccc(CNC(=S)N/N=C\c2ccc([N+](=O)[O-])cc2)cc1,4%,?,24%,0%,1.3µM*,2.8µM*
O=c1ccc2ccc(Oc3ccc([N+](=O)[O-])cc3[N+](=O)[O-])cc2o1,.,?,.,0%,10µM*,?
Cc1ccccc1C(=O)NC(=S)Nc1ccc(S(=O)(=O)N(C)c2ccccc2)cc1,0%,?,-26%,12%,11µM*,?
